Among all 360,000 compounds or so, about 11,000 (3.1%) were called active. About 2% were inconclusive and are not listed. Cut-off read from the data, not from the text of the source: active = fluorescence intensity above about 16000; inconclusive = no clear call, values can overlap the other calls; inactive = below that. Many of the other results were omitted from the sample, so actives are more common in it than they were.

A short description of the assay: counter-screen for toxin protease inhibitors: compound fluorescence, primary screen, artefact control for toxin protease inhibitor project, biochemical, multiplex microsphere, HTS (AID 624483). The following applies: compound autofluorescence counterscreen, microsphere flow cytometry; stronger effect = higher value. For orientation: A counterscreen serves to expose hits that act by an unwanted route or on another target.
For the compound `CS(=O)(=O)N1CCN(C(=O)c2cc3ccccc3oc2=O)CC1`, the fluorescence intensity is 20900 (active).

For the compound `O=C(Nc1ccc(N2CCN(C(=O)C3CC3)CC2)cc1)c1cccs1`, the fluorescence intensity is 2520 (inactive).

Turning to `CC1(C(=O)NCC2CCOCC2)Cc2c(-c3cccc(C(N)=O)c3)ccnc2O1` (stereo unspecified), the fluorescence intensity was 4060 (inactive).

For the compound `Nc1ccccc1-c1nc2ccncc2[nH]1`, the fluorescence intensity was 3770 (inactive).

Turning to `CCCc1nc(-c2ccccc2O)n(-c2ccccc2)n1`, the fluorescence intensity was 3640 (inactive). Then `CCOC(=O)[C@]12CCC=C1N(Cc1cccc3ccccc13)C(=O)[C@H](CC(=O)NCc1cccc(C(F)(F)F)c1)C2`, with 4120 (inactive). On to `Nc1ccc(SCCN2C(=O)c3ccccc3C2=O)cc1`, for which the fluorescence intensity was 19900 (active). Then `CNc1cc(-c2c(OC)cccc2OC)ncn1`, with 3890 (inactive); and `COc1ccc(N2CCN(C(=O)c3cn(C)c4ccc(S(=O)(=O)N5CCOCC5)cc4c3=O)CC2)cc1`, with 5270 (inactive); and `NC(Cc1ccccc1)c1csc(Nc2cc(Oc3ccccc3)ncn2)n1` (stereo unspecified), with 3760 (inactive). Then `COc1cc(C(O)c2nc(-c3cccc(C(=O)O)c3)cs2)ccc1F` (stereo unspecified), with 3440 (inactive); and `NC(=O)COc1ccc2c3c(c(=O)oc2c1)CCCCC3`, with 24300 (active); and `Cc1ccc(S(=O)(=O)N(CC(=O)NCCSC2CCCCC2)c2ccccc2F)cc1`, with 7650 (inactive).

As for `O=C(NCc1ccccc1Cl)C1CCCO1` (stereo unspecified), the fluorescence intensity was 4090 (inactive). On to `CC(=O)N1CCN(c2cccc(C)c2C)CC1`, for which the fluorescence intensity is 20800 (active). Then `O=C(C1CCCO1)N1CCC(c2nc3ccccc3[nH]2)CC1` (stereo unspecified), with 9970 (inactive); and `CCCCc1cc(=O)oc2cc(C)cc(OCc3nn[nH]n3)c12`, with 2630 (inactive). Then `CCOc1ccc(NC(=O)CSc2nncn2C)cc1`, with 3760 (inactive). Take `COc1ccc(C2CC(c3cccc(OC)c3)=NN2c2ccc(S(N)(=O)=O)cc2)cc1` (stereo unspecified): the fluorescence intensity was 3270 (inactive). As to `CCC1CCCCN1S(=O)(=O)Cc1ccccc1Cl` (stereo unspecified), the fluorescence intensity was 5020 (inactive). Turning to `CC(C)C[C@@H](COCc1ccc(Cl)cc1)N1CCN(C(=O)c2ccc(Cl)cc2Cl)CCC1=O`, the fluorescence intensity was 4700 (inactive).

With `CCc1cc(Br)ccc1NC(=O)C1CCCO1` (stereo unspecified), the fluorescence intensity was 10900 (inactive). Then `Cc1cccc(CNC(=O)c2sc(=O)n(Cc3ccccc3C)c2C)c1`, with 4210 (inactive). Then `OCCC#Cc1ccc(N2C(c3ccsc3)=Cc3ccc(F)cc3C2c2c[nH]c3ccccc23)cc1` (stereo unspecified), with 4910 (inactive); and `Cn1nnnc1SCC(=O)N1CCN(Cc2ccccc2)CC1`, with 19800 (active). As to `CSc1nc(-c2ccco2)nn1C(=O)c1ccccc1Cl`, the fluorescence intensity is 4950 (inactive). `Cc1ccc(CNC(=O)c2ccc3c(c2)S(=O)(=O)c2ccccc2C3=O)cc1`: the fluorescence intensity was 3750 (inactive).

As for `COc1ccc(-c2cc(NC=O)c3ncc(-c4cc(OC)c(OC)c(OC)c4)n3c2)c(OC)c1`, the fluorescence intensity is 3920 (inactive). Take `N=c1c2c3c(sc2ncn1N)CCCCC3`: the fluorescence intensity was 19400 (active). `CC(C)c1ccc(CC(=O)N2CCC2(C)C(=O)NS(=O)(=O)c2ccc(C(C)(C)C)cc2)cc1` (stereo unspecified): the fluorescence intensity was 2850 (inactive). Take `CCCCN(C=O)c1c(CC)nc2c(OCCC3CCCCC3)cccn12`: the fluorescence intensity was 3460 (inactive).

On to `CC(C)C[C@@H]1COc2cc(N3CCC[C@@H]3CO)ccc2S(=O)(=O)N1`, for which the fluorescence intensity is 6270 (inactive). Then `O=C(Nc1cc(=O)[nH]c2ncnn12)c1ccccc1Cl`, with 16500 (active); and `CCc1cccc(C)c1NC(=O)CSc1nnc(-c2ccco2)n1N`, with 23800 (active).

For `Cc1ccc(S(=O)(=O)N2CCC(=O)N([C@H](COCc3ccccc3)Cc3ccccc3)CC2)cc1`, the fluorescence intensity was 4440 (inactive). Then `CC(C)n1c(NCc2c[nH]c3ccccc23)nc2ccccc21`, with 2940 (inactive); and `CCCS(=O)(=O)NC(=O)C1(C)CCN(C(=O)c2sccc2C)C1` (stereo unspecified), with 3570 (inactive). Consider `O=S(=O)(NC1CC1)c1ccc(F)c(F)c1`, for which the fluorescence intensity was 5500 (inactive). Then `Cc1ccccc1CSc1nnc(-c2cccnc2)n1N`, with 2660 (inactive); and `C=CCN1C2CCCC1CC(NC(=S)Nc1cccc(OC)c1)C2` (stereo unspecified), with 4340 (inactive).

As to `C=CCSc1nc(Cc2ccc(Cl)cc2)nc2ccccc12`, the fluorescence intensity is 23600 (active). For the compound `Cc1ccc(OCCCC(=O)Nc2ccc(S(=O)(=O)Nc3cc(C)nc(C)n3)cc2)cc1`, the fluorescence intensity is 5510 (inactive). Then `O=C(COC(=O)c1ncc(Cl)c(Cl)c1Cl)NNC(=O)c1ccccc1`, with 4100 (inactive); and `COc1ccc(OC)c(CN2C(=O)CCC2(C)c2nnnn2Cc2ccccc2)c1` (stereo unspecified), with 5850 (inactive). Then `COC(=O)c1ccc2nc(-c3ccc(C)cc3)c(Cc3ccc(OC)cc3C)n2c1`, with 7150 (inactive); and `Cc1cc(C)nc(NNC2=CC(=O)CC(C)(C)C2)n1`, with 2520 (inactive). Then `CCC(C)(C)c1ccc(Oc2ccc(NC(=O)COC(=O)C3=COCCO3)cc2)cc1`, with 21300 (active); and `O=S1(=O)CC(N2CCN(CCO)CC2)CN1Cc1cn(Cc2cccc(Cl)c2)nn1` (stereo unspecified), with 5760 (inactive). `NC(=O)c1ccc(N2CCOCC2)nc1`: the fluorescence intensity was 2600 (inactive). Regarding `COc1ccc(S(=O)(=O)NC(=O)C2(C)CCN2C(=O)COc2ccc(Cl)cc2)cc1` (stereo unspecified), the fluorescence intensity is 3840 (inactive). Regarding `O=C(O)c1ccccc1-c1cccc2nncn12`, the fluorescence intensity was 3820 (inactive).

Turning to `O=C(CSc1nnc(Cc2ccccc2)n1-c1ccccc1)N1CCOCC1`, the fluorescence intensity was 16700 (active). Then `CC(C)(C)CC(=O)Nc1nc(C(N)Cc2ccc(C(F)(F)F)cc2)cs1` (stereo unspecified), with 2950 (inactive); and `CN(Cc1ccccc1)C(=O)COc1ccccc1`, with 2850 (inactive); and `CCc1nc2c(OCCOc3ccccc3)cccn2c1N(C=O)Cc1ccc(OC)cc1`, with 3280 (inactive).

For the compound `CCOC(=O)c1cnc(COc2ccccc2Cl)[nH]c1=O`, the fluorescence intensity was 5960 (inactive).

Regarding `CCN(CC(=O)NC(=O)NCc1ccccc1)Cc1nc2ccccc2c(=O)[nH]1`, the fluorescence intensity is 4790 (inactive). Then `CCOC(=O)Cn1c2c(c(-c3ccccc3OC)cc1=O)CCCC2`, with 23500 (active); and `CC1(C)C(C=C(Cl)Cl)C1C(=O)NC(O)C(=O)c1ccccc1` (stereo unspecified), with 3770 (inactive).

With `Cc1cccc(NC(=O)c2ccc3nsnc3c2)c1C`, the fluorescence intensity is 2560 (inactive).

Regarding `CC1(C)CC(=O)C=C(c2ccccc2CO)C1=O`, the fluorescence intensity is 3370 (inactive).

With `Cc1ccc2c(c1)nnc1nnc(SCC(=O)O)n12`, the fluorescence intensity was 6320 (inactive).

Turning to `Cc1c(C(=O)Nc2ccccc2Cl)oc2ccc(S(=O)(=O)N3CCC4(CC3)OCCO4)cc12`, the fluorescence intensity is 22400 (active).

As to `O=C(NCc1ccc(F)cc1F)[C@@H]1CCCN1C(=O)[C@@H]1CCCN1C(=O)c1cccc(Cl)c1`, the fluorescence intensity is 6340 (inactive).

Take `Cc1sc2nc(CC(N)=O)[nH]c(=O)c2c1-c1ccccc1`: the fluorescence intensity is 2450 (inactive). As for `CCOC(=O)c1ccc2c(c1)nc(C)n2CC`, the fluorescence intensity was 2830 (inactive).

As to `C#CCSc1nnc(-c2sc3ccccc3c2Cl)o1`, the fluorescence intensity is 19600 (active).

As to `C/C=C/C(=O)Nc1ccc(N2CCN(c3ccc(C(F)(F)F)cn3)CC2)nc1`, the fluorescence intensity was 5380 (inactive). Then `CC(C)NC(=O)NNc1c(Cl)cncc1Cl`, with 3840 (inactive). For the compound `Cc1ccc(-n2c(Cc3cccs3)nnc2SCC(=O)OC(C)C)cc1`, the fluorescence intensity was 23800 (active). Turning to `CCCCOC(=O)NCN1C(=O)C2C3C=CC(C3)C2C1=O` (stereo unspecified), the fluorescence intensity was 3370 (inactive). In the case of `N#C/C(=C/c1cccc([N+](=O)[O-])c1)c1nnc2n1CCCCC2`, the fluorescence intensity was 1990 (inactive). Take `O=C(CNC(=O)c1ccccc1)NCC(=O)OCC(=O)c1ccccc1`: the fluorescence intensity is 5170 (inactive).

Turning to `CC(C)Oc1ccc(/C=N/NC(=O)c2nnn(-c3nonc3N)c2CN(C)C2CCCCC2)cc1`, the fluorescence intensity is 6000 (inactive). Then `Oc1ccc2nc(Cc3ccccc3)[nH]c2c1`, with 4090 (inactive); and `Cc1ccc(-c2noc(CN3CCN(Cc4ccccc4)CC3)n2)cc1`, with 23500 (active); and `O=C(COc1ccc(Br)cc1)OCC(=O)c1ccc[nH]1`, with 3140 (inactive).

For the compound `CC(=O)c1cccc(NC(=O)c2cc(C)nn2-c2ccccc2)c1`, the fluorescence intensity was 3940 (inactive). Then `NC(=O)Cc1ccc2sc(-c3ccccc3)nc2c1`, with 2610 (inactive); and `COc1cc(/C=N/N2CCN(c3ccccc3)CC2)ccc1OC(C)=O`, with 4030 (inactive); and `CCn1ncc(C2=NOC(C(=O)Nc3ccccc3C(=O)OC)C2)c1C` (stereo unspecified), with 21900 (active).

Turning to `O=C1CCC(C(=O)N2CCC(O)(c3ccccc3)CC2)CN1CCc1ccccc1` (stereo unspecified), the fluorescence intensity was 5620 (inactive). For the compound `COc1ccc(O)c(C=Nc2cc(C)on2)c1`, the fluorescence intensity was 22400 (active). Consider `COCCNC(=O)c1ccc2nc(Cc3ccc(OC)c(OC)c3)oc2c1`, for which the fluorescence intensity was 4160 (inactive).

As to `CN(C)C(=O)c1cccn(Cc2cccc(C(F)(F)F)c2)c1=O`, the fluorescence intensity was 4630 (inactive). As to `CCCC(=O)Nc1cccc(NC(=S)NC(=O)C(C)Oc2ccc(Cl)cc2Cl)c1` (stereo unspecified), the fluorescence intensity is 2030 (inactive).

With `COc1ccc(-n2c(C)cc(C(=O)COC(=O)c3cc(OC)c(OC)cc3NC(=O)c3cccs3)c2C)cc1`, the fluorescence intensity is 2450 (inactive). Then `CC(=O)Nc1cccc(Nc2ccc(C#N)cc2)c1`, with 6880 (inactive); and `Cc1nc2ncnn2c(C)c1CCC(=O)N1CCN(C(=O)c2ccco2)CC1`, with 23100 (active); and `CCOCCn1c(C(C)C)nc2ccccc21`, with 3860 (inactive). Consider `O=C(NCc1ccc2c(c1)OCO2)c1ccc(Cl)s1`, for which the fluorescence intensity was 3620 (inactive). Then `CC1(C(=O)NS(=O)(=O)c2cccc(F)c2)CCN1C(=O)Cc1ccc(Cl)cc1Cl` (stereo unspecified), with 3750 (inactive). As for `CC1CCCCC1NC(=O)CSc1nnc(-c2ccncc2)n1CCCN(C)C` (stereo unspecified), the fluorescence intensity was 4240 (inactive). For the compound `COCCOC(=O)C1=C(C)Nc2nc(C)nn2C1c1ccccc1` (stereo unspecified), the fluorescence intensity is 17100 (active). Then `COc1ccc(CC(N)c2csc(NC(=O)Cc3ccccc3)n2)cc1` (stereo unspecified), with 3080 (inactive); and `O=C(NCc1csc(-c2cccs2)n1)C1CC1`, with 3880 (inactive).

These data come from PubChem BioAssay AID624483 (NMMLSC, 2012).
